Test results as given in publication PMC4552634, “A New Set of Chemical Starting Points with Plasmodium falciparum Transmission-Blocking Potential for Antimalarial Drug Discovery” (PLoS ONE, 2015).
Where two headings read alike, the source gives them in different places. In all, about 13,000 compounds went through this assay and about 3,200 (25%) showed an effect of 50% or more. The list shows a part of the results.

System: P. falciparum stage V gametocytes
Parameters: BacTiter-Glo ATP luminescence viability of purified stage V gametocytes in 384-well plates, per cent inhibition versus DMSO
Settings: 48 h, 5 µM, inhibitor

| Structure (SMILES) | % Inhibition [%] | % Inhibition (% Inhibition) [%] |
| --- | --- | --- |
| O=C(Nc1ccc(Cn2ncc(N3CCCNCC3)c(Cl)c2=O)cc1)Nc1ccc(OCc2ccccc2)cc1 [TCMDC-133319] | 26.32 |  |
| O=C1Nc2cccc3c2C1(CCCN1CCC(c2c[nH]c4cc(C(F)(F)F)ccc24)CC1)CCC3 (stereo not shown) [TCMDC-140464] | 106.4 |  |
| CCOC(=O)C(C#N)NC(=O)C=Cc1ccccc1 (stereo not drawn) [TCMDC-131634] | -4.008 |  |
| Cc1ccc2[nH]c3c(NCCCN4CCOCC4)ncnc3c2c1 [TCMDC-124068] | -37.8 |  |
| Cc1cc(-c2ccc3c(c2)CCN(CCCOc2ccc4c(c2)CCN4C(=O)/C=C/c2ccccc2Cl)CC3)no1 [TCMDC-141470] | 81.48 |  |
| Nc1cccc(CNCc2cccc(-c3ccc(-c4nc5ccc(C(F)(F)F)cc5[nH]4)cc3)c2)c1 [TCMDC-132935] | -40.76 |  |
| COc1ccc2c(CNCCCCCCNCc3c(OC)ccc4cc(OC)ccc34)c(OC)ccc2c1 [TCMDC-137300] | 117.1 |  |
| CN1CCN(CCCN(Cc2ccc(-c3cccc(CNCc4ccc5c(c4)OCO5)c3)cc2)C(=O)Nc2ccccc2)CC1 [TCMDC-140606] | 65.32 |  |
| S=C(NCCc1ccc(Cl)cc1)NC1CCC(CN2CCC(c3c[nH]c4ccccc34)CC2)CC1 (stereo not shown) [TCMDC-140183] |  | 98.47 |
| COc1ccc(NS(=O)(=O)c2ccccc2Br)cc1N1CCN(C)CC1 [TCMDC-139092] | -23.57 |  |
| CN(c1cc(NC(=O)c2ccccc2)ccn1)C1CCN(Cc2cccc(F)c2)CC1 [TCMDC-135011] | 9.307 |  |
| CCNc1cc(C(=O)N[C@@H](Cc2ccccc2)[C@H](O)CNC(C)Cc2cccc(Cl)c2)cc(N2CCCCS2(=O)=O)c1 (stereo partly drawn) [TCMDC-135412] | 76.43 |  |
| CCN(CC)CCNc1c2ccc(Cl)cc2nc2ccc(OC)nc12 [TCMDC-137937] | -10.21 |  |
| COc1ccc(C2C(C(=O)OC3CCCC3)=C(C)NC3=C2C(=O)CCC3)cc1Br (stereo not shown) [TCMDC-124211] | -24.26 |  |
| Cc1cc(-c2ccc3occ(CCN)c3c2)cnc1N [TCMDC-138139] | 54.74 |  |
| CC(C)(C)c1ccc(NC(=O)c2ccc(CN3CCCN(Cc4ccc(F)cc4)CC3)cc2)cc1 [TCMDC-136435] | -15.47 |  |
| CC(C)CNCc1ccc(-c2ccc(CN(CCCN3CCN(C)CC3)C(=O)CCC3CCCC3)cc2)cc1 [TCMDC-140559] | 105.9 |  |
| O=C(Nc1ccccc1)N(Cc1cccc(-c2cccc(CNCc3ccc4c(c3)OCO4)c2)c1)C1CCN(Cc2ccccc2)CC1 [TCMDC-140590] | 57.66 |  |
| CO/C(=C\C=C\c1cc2cc(Cl)c(Cl)cc2[nH]1)C(=O)NCCCN1CCN(c2ccncc2)CC1 [TCMDC-139184] | 16.21 |  |
| Cc1cc(N2C(N)=NC(N)=NC2(C)C)ccc1Cl [TCMDC-137705] | -13.35 |  |
| CCn1cc(-c2nc(-c3cc(OC)cc(OC)c3)no2)c(=O)c2ccccc21 [TCMDC-125155] | 51.09 |  |
| Cc1cc(N2CCOCC2)nc2ccc(NC(=O)c3cccc([N+](=O)[O-])c3)cc12 [TCMDC-123601] | 0.6281 |  |
| O=C(c1ccc(Cl)c(Cl)c1)N1CCc2c([nH]c3ccccc23)C1CN1CCCC1 (stereo not shown) [TCMDC-139011] | 81.19 |  |
| CCCC(C)NC(=O)c1cnn(-c2ccc(C(C)(C)C)cc2)c1OCc1ccc(Br)cc1 (stereo not shown) [TCMDC-139598] | 11.83 |  |
| CC(C)(C)c1ccc(CN2CCCCC(NC(=O)c3cc(-c4cccc(Cl)c4)cs3)C2)cc1 (stereo not shown) [TCMDC-134468] | -11.91 |  |

| Structure (SMILES) | % Inhibition [%] | % Inhibition (% Inhibition) [%] |
| --- | --- | --- |
| CCN(CC)CC(O)Cc1c2ccc([N+](=O)[O-])cc2nc2cc(OC)c(OC)cc12 (stereo not drawn) [TCMDC-138126] | 37.45 |  |
| O=S(=O)(c1c(Cl)cc(Cl)cc1Cl)N1CCCCC(c2ccc(Cl)cc2)=N1 [TCMDC-134526] | -3.325 |  |
| CC(C)OC(=O)c1ccc(NC(=O)N[C@@H](Cc2ccc(O)cc2)C(=O)NC2CCC(CCN3C4CCC3c3ccccc34)CC2)cc1 (stereo partly shown) [TCMDC-136163] | 13.63 |  |
| CN1CC=C(c2csc3ccc(NC(=O)Nc4ccc(-c5ccncc5)c(Cl)c4)cc23)CC1 [TCMDC-139226] | -3.853 |  |
| O=C(c1ccc([N+](=O)[O-])o1)N1CCC(c2cn(Cc3cccc(F)c3)c3ccccc23)CC1 [TCMDC-124804] | 44.33 |  |
| O=C(/C=C/c1ccc(Cl)c(Cl)c1)NCCCCCN1CCC(NC(=O)NC2CCCCCC2)CC1 [TCMDC-135698] | -24.64 |  |
| Cc1cccc2nc(-c3ccc(-c4cccc(NC(=O)Nc5ccsc5)c4)s3)[nH]c12 [TCMDC-133208] | 8.037 |  |
| Oc1ccc(CN2CCC(N3CCN(CCc4ccccc4)CC3)C(O)C2)cc1Cl (stereo not drawn) [TCMDC-124627] | 21.13 |  |
| CCN1CCN(c2cc(C)c3cc(NC(=O)c4cccc(C(F)(F)F)c4)ccc3n2)CC1 [TCMDC-125572] | -33.11 |  |
| CN(Cc1ccccc1)C(=O)c1nn(CCCN2CCC(N3CCCC3)CC2)cc1-c1ccc(Cl)c(Cl)c1 [TCMDC-141730] | 45.58 |  |
| COc1ccc(NC2=C(c3ccccc3)C(=O)c3ccccc32)cn1 [TCMDC-125501] | 36.53 |  |
| CN(CCN)Cc1ccc(-c2ccc(-c3nc4ccc(F)cc4[nH]3)s2)cc1 [TCMDC-132819] | 40.81 |  |
| CN1CCC(NCc2ccc(-c3cccc(S(=O)(=O)NCC4CCCO4)c3)cc2)CC1 (stereo not shown) [TCMDC-132242] | 58.26 |  |
| COc1cccc(C2CCN(CCN3CCC(CNC(=O)c4ccc(-c5ccc(C(F)(F)F)cc5)cc4)CC3)CC2)c1 [TCMDC-138830] | 71.94 |  |
| CN(Cc1cccc(F)c1)C1CCN(c2cc(NC(=O)c3ccc(F)cc3)ccn2)C1 (stereo not drawn) [TCMDC-135004] | -24.42 |  |
| CC(C)(C(=O)Nc1ccc(N2CCC3(CCCN(CC4CC4)C3)CC2)c(Cl)c1)c1cccc(C(F)(F)F)c1 [TCMDC-134639] | -12.77 |  |
| Cc1cccc(C(=O)Nc2ccnc(N3CCC(N(C)Cc4cccc(O)c4)CC3)c2)c1 [TCMDC-134963] | 14.15 |  |
| Cc1cccc(NC(=O)c2cnc(N3CCN(c4ccncc4)CC3)c(Cl)c2)c1 [TCMDC-134625] | 39.85 |  |
| c1ccn2c(-c3ncnc(NCc4ccc5c(c4)CCO5)n3)cnc2c1 [TCMDC-135175] | 28.7 |  |
| COc1ccc2nccc([C@@H](O)CN3CCC(NCc4cc5oc(=O)n(C)c5cc4F)CC3)c2c1 [TCMDC-141144] | -1.57 |  |
| C[C@@H]([C@@H](CCCCc1ccccc1)C(=O)N[C@H](C(=O)Nc1cccnc1)C(C)(C)C)N(O)C=O [TCMDC-138380] | -15.27 |  |
| O=C(Nc1ccc(N2CCN(Cc3ccccc3)CC2)cc1)c1cccs1 [TCMDC-124320] | -18.09 |  |
| OCCN1CCN(Cc2ccc(-c3cccc(-c4nc5ccc(C(F)(F)F)cc5[nH]4)c3)cc2)CC1 [TCMDC-133024] | 24.38 |  |
| c1cc(CNc2ncc(-c3ccsc3)c(-c3nccs3)n2)ccn1 [TCMDC-125371] | 35.87 |  |
| CC[C@H](C)CNC(=O)c1ccc(-c2cccc(CN3CCC(N4CCCC4)CC3)c2)nc1 [TCMDC-134222] | 28.35 |  |

| Structure (SMILES) | % Inhibition [%] | % Inhibition (% Inhibition) [%] |
| --- | --- | --- |
| CCN(C)C(=O)n1ncc2c3c(N)nc(N)nc3ccc21 [TCMDC-137828] | 19.76 |  |
| CCC(C)NC(=O)Nc1cccc(-c2cccc(-c3nc4c(C)cccc4[nH]3)c2)c1 (stereo not drawn) [TCMDC-133239] | 36.1 |  |
| CC(C)Cn1c(Sc2ccc(C#N)c([N+](=O)[O-])c2)nnc1-c1ccc(N(C)C)cc1 [TCMDC-135612] | 35.05 |  |
| O=C(Nc1cccc(-c2nc3ccccc3[nH]2)c1)c1cccc(NC(=O)c2ccco2)c1 [TCMDC-125185] | 18.17 |  |
| CCOC(=O)N1CCN(CCCCCNc2cc(C)nc(/N=C(\N)Nc3ccc(Cl)cc3)n2)CC1 [TCMDC-138013] | 60.55 |  |
| Cc1nc(-c2ccc(-c3ccc(C(=O)Nc4ccc(I)c(OCC5CCCN5C)c4)cc3)c(C)c2)no1 (stereo not drawn) [TCMDC-139110] | -18.97 |  |
| CCNc1cc(C(=O)N[C@@H](Cc2ccccc2)[C@H](O)CNCc2cc(OC)cc(OC)c2)cc(N2CCCS2(=O)=O)c1 [TCMDC-134557] | -5.029 |  |
| CC(C)C(=O)n1ncc2c3c(N)nc(N)nc3ccc21 [TCMDC-137841] | -14.38 |  |
| CCN(CC)c1ccc2nc(N)nc(N)c2c1Cl [TCMDC-137857] | -7.537 |  |
| Cn1c(Sc2ncnc3sccc23)nc2ccccc21 [TCMDC-124514] | 74.1 |  |
| CCNc1cc(C(=O)N[C@@H](Cc2ccccc2)[C@H](O)CNC(C)(C)CSCC(C)C)cc(N2CCCC2=O)c1 [TCMDC-134311] | 69.93 |  |
| S=C(NCCc1ccc(Cl)cc1)NC1CCC(CN2CCC(c3c[nH]c4ccccc34)CC2)CC1 (stereo not shown) [TCMDC-140201] |  | 56.68 |
| FC(F)(F)c1ccc2nc(-c3ccc(-c4cccc(CN5CCN(c6ccncc6)CC5)c4)cc3)[nH]c2c1 [TCMDC-132916] | 2.402 |  |
| Cl.OCCNc1nc(Nc2ccc(F)cc2)nc2ccccc12 [TCMDC-123640] | -1.104 |  |
| CCn1c2ccccc2c2cc(Cc3cnc(N)nc3N)ccc21 [TCMDC-131929] | 0.5194 |  |
| CCOC(=O)C(CO)NC(=O)c1ccc([N+](=O)[O-])o1 (stereo not shown) [TCMDC-131608] | 22.85 |  |
| CN(C(=O)NCCc1ccccc1)C1CCN(CCCCCNC(=O)/C=C/c2ccc(Cl)c(Cl)c2)CC1 [TCMDC-139523] | -13.13 |  |
| Cc1cccc2[nH]c(-c3cccc(-c4ccc(NC(=O)CS(C)(=O)=O)cc4)c3)nc12 [TCMDC-136851] | -1.399 |  |
| CCOc1cc2c(cc1OCC)C(c1ccc(O)c(Cl)c1)NCC2 (stereo not shown) [TCMDC-125439] | 10.77 |  |
| COc1ccc(CCNCc2ccc3nc(N)c(C)cc3c2)cc1 [TCMDC-138098] | 30.17 |  |
| COc1cccc2cc(C(=O)N[C@@H](CC(C)C)C(=O)NC(/C=N/NC(=O)c3ccccc3)CCc3ccccc3)oc12 (stereo partly shown) [TCMDC-135434] | -2.183 |  |
| CC1=C(C(=O)Nc2ccccc2)C(c2ccc([N+](=O)[O-])cc2)n2ncc(C(=O)Nc3ccccc3)c2N1 (stereo not shown) [TCMDC-125283] | 50.23 |  |
| COc1ccc2c(NCCc3ccccc3)cc(-c3ccccc3)nc2c1 [TCMDC-138992] | 28.49 |  |
